The values below come from PubChem BioAssay (Tox21).

Values joined by “and” are separate entries in the source; they are usually repeats but may differ in a detail not shown here. Identical values can stand only once. Inconclusive results are not listed. A structure can be active in one record and inactive in another. Active and inactive are the calls of the source. Calls come from the whole dose curve; as a rule, active = well fitted inhibition curve with a large enough effect in the signal ratio in the repeat runs, with a control signal flat; inconclusive = weak or mixed curves, or effect the other way; inactive = flat fitted curve, though single readings scatter; the % refers to the signal ratio.
% is set by controls: 0 for no effect and ±100 for the full control effect; potency is the fitted concentration of half-maximal effect.

In this experiment the target is D(2) dopamine receptor (Homo sapiens) (UniProt P14416). Nature of the experiment: Dopamine D2 receptor (DRD2) small molecule antagonists, cell-based qHTS assay (AID 1963595). The settings on record: HEK293-DRD2 cAMP HTRF antagonist mode; series mostly up to 92.4 µM; activity change, negative = inhibition: at the top concentration. The text has this: National Center for Advancing Translational Sciences [NCATS]
Sequence of D(2) dopamine receptor (Homo sapiens) (P14416 whole entry, looked up): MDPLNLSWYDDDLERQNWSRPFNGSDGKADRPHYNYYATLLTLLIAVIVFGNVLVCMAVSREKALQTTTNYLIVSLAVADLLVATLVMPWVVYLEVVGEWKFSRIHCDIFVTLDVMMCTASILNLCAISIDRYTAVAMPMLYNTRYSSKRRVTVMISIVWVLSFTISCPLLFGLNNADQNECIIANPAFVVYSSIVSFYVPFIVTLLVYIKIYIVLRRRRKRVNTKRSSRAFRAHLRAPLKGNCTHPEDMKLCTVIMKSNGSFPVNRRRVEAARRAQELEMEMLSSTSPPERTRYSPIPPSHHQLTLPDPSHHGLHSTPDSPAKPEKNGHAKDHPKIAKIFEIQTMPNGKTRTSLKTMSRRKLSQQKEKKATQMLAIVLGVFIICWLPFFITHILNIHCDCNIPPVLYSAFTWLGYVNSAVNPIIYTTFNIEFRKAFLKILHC
Division of Preclinical Innovation [DPI]
U.S. Environmental Protection Agency [EPA]
National Institutes of Environmental Health Sciences [NIEHS]
National Toxicology Program [NTP]
U.S. Food and Drug Administration [FDA]
DRD2 is the D2 subtype of the dopamine receptor, which is coupled to Gi subtype of G protein-coupled receptor. This G protein-coupled receptor inhibits adenylyl cyclase activity. The DRD2-HEK293 cell line stably expressing D2 dopamine receptor can be used for screening agonists and antagonists of interactions between D2 and its ligands. The Hek293-DRD2 cAMP assay is based on HTRF technology. It measures changes of cAMP accumulation in response to Gi coupled GPCR activation or inhibition.
Tox21 Assay Protocol Summary:
DRD2-Hek293 cells were dispensed at 600 cells/3uL/well in 1536-well white plates using a Multidrop Dispenser. After the assay plates were incubated at a 37 C/5% CO2 incubator for 24 h, 1 uL of Ro20-1724 at final concentration of 0.1 mM was transferred to the assay plate by a Flying Reagent Dispenser. Following Ro20-1724 addition, 23 nL of compound dissolved in DMSO, positive controls or DMSO only was added to the assay plates via Wako pintool station. The assay plates were incubated at room temperature for 10 min. Next, 1 uL of mixture of NKH477 (final concentration at 200 nM) and quinpirole (final concentration at 12 nM) was added into the plates. After the assay plates were incubated at room temperature for an additional 30 min, 2.5 ul/well of cAMP-d2 and 2.5 ul/well of anti-cAMP-cryptate were added respectively into the assay plates using a Flying Reagent Dispenser. The plates were incubated at room temperature for 1 h. The fluorescence intensity in the plates was measured at 340 nm excitation and 665 & 620 nm emission by an Envision plate reader.
A general note: In qHTS, concentration-response curves come from the screen itself.
Turning to `COC(=O)[C@@H](N)CCCN/C(N)=N/[N+](=O)[O-]`, the “activity change, negative = inhibition” value was -0.194% [at 42.5 µM] (inactive).

Regarding `CNC(=O)O/N=C/C(C)(C)S(C)=O` (stereo not given), the Potency entry was “inactive”.

`C[N+]1(C)CCCCC1`: the “activity change, negative = inhibition” value was -3.95% (inactive).

For the compound `Nc1ccc(-c2ccc(N)cc2)cc1`, the Potency entry is “inactive”.

For `CCCCC1C(=O)NC(=O)N(C2CCCCC2)C1=O` (stereo not given), the “activity change, negative = inhibition” value is 5.14% [at 42.5 µM] (inactive).

For the compound `N#CC(Br)Br`, the Potency result is “inactive”.

As to `Cc1ccc(CCl)cc1`, the “activity change, negative = inhibition” value is 11.1% (inactive).

Consider `C=CC(N)=O`, for which the “activity change, negative = inhibition” value is 1.54% (inactive).

Turning to `CCOC(=O)Nc1cccc(OC(=O)Nc2ccccc2)c1`, the “activity change, negative = inhibition” value is 11.2% (inactive).

On to `COC(=O)c1ccc(CBr)cc1`, for which the “activity change, negative = inhibition” value is -9.09% (inactive).

Regarding `ClC1=C(Cl)C2(Cl)C3C(Cl)C=CC3C1(Cl)C2(Cl)Cl` (stereo not given), the Potency entry was “inactive”.

`COC(=O)c1ccccc1N`: the Potency entry is “inactive”.

With `O=C(O)COc1ccccc1`, the Potency entry is “inactive”.

For the compound `CCCCCCCCOC(=O)c1ccc(C(=O)OCCCCCCCC)c(C(=O)OCCCCCCCC)c1`, the “activity change, negative = inhibition” value was 17.4% (inactive).

For `CCCCCCCCCl`, the Potency result was “inactive”.

For `CCN(N=O)C(N)=O`, the Potency entry is “inactive”.

Consider `CCCCCCCCCCCOC(=O)c1ccccc1C(=O)OCCCCCCCCCCC`, for which the Potency entry was “inactive”.

For `CC(C)(Cl)Cl`, the Potency entry is “inactive”.

For `Nc1cnn(-c2ccccc2)c(=O)c1Cl`, the “activity change, negative = inhibition” value was 0.67% (inactive).

In the case of `CCCCCCCC[N+](C)(CCCCCCCC)CCCCCCCC`, the Potency was 54.4 µM (active) and inactive and 17.2 µM (active).

With `ClCCN1CCCC1`, the “activity change, negative = inhibition” value is 4.62% [at 42.5 µM] (inactive).

In the case of `N#Cc1ccncc1`, the “activity change, negative = inhibition” value was 0.946% (inactive).

In the case of `CCNc1nc(Cl)nc(NC(C)C)n1`, the Potency result was “inactive”.

`CN1CCC(N(Cc2ccccc2)c2ccccc2)CC1`: the “activity change, negative = inhibition” value is 6.21% [at 42.5 µM] (inactive).

Take `c1cc2c3c(cccc3c1)CC2`: the Potency result is “inactive”.

Regarding `COc1cc2c(cc1OC)[C@@]13CCN4CC5=CCO[C@H]6CC(=O)N2[C@H]1[C@H]6[C@H]5C[C@H]43`, the “activity change, negative = inhibition” value is -29.6% (inactive).

In the case of `Sc1ccccc1`, the Potency result was “inactive”.

Consider `Cc1cccc(N)c1`, for which the Potency entry is “inactive”.

Take `CCOC(=O)CP(=O)(OCC)OCC`: the “activity change, negative = inhibition” value was -0.142% (inactive).

In the case of `CCCCCCCCCCCCCCn1cc[n+](C)c1`, the “activity change, negative = inhibition” value is -20.8% (inactive).

For the compound `CC(=O)[O][Hg][c]1ccccc1`, the Potency was 6.06 µM (active) and 2.73 µM (active) and 5.96 µM (active).

`CC(C)(C)OOC(C)(C)C`: the Potency result is “inactive”.

With `CC(C)CCON=O`, the “activity change, negative = inhibition” value is 4.07% (inactive).

As for `O=Cc1ccccc1`, the “activity change, negative = inhibition” value was -0.174% (inactive).

`ClC(Cl)(Cl)c1ccccc1`: the “activity change, negative = inhibition” value was -0.589% (inactive).

In the case of `NC(=S)Nc1ccccc1`, the Potency result is “inactive”.

For the compound `C[C@@H]1O[C@@H](O[C@H]2C[C@@H](O)[C@]3(CO)[C@H]4[C@H](O)C[C@]5(C)[C@@H](C6=CC(=O)OC6)CC[C@]5(O)[C@@H]4CC[C@]3(O)C2)[C@H](O)[C@H](O)[C@H]1O`, the Potency entry was “inactive”.

`CCCCCCCCCCCCCC[P+](CCCCCC)(CCCCCC)CCCCCC`: the Potency is 12.2 µM (active) and 21.9 µM (active) and inactive.

As for `N#CCBr`, the “activity change, negative = inhibition” value is -1.17% (inactive).

On to `COC(=O)c1ccccc1C(=O)OC`, for which the Potency result was “inactive”.
